Experimental data: PubChem BioAssay AID1619 (SRMLSC, 2009)
Hit rate of the full screen: of about 220,000 compounds, about 830 (0.38%) were called active.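 How the source made its calls: active means compound inhibiting the enzyme by more than half at any dose during confirmatory dose-response retesting; inconclusive means strong single-dose inhibitors picked by rank but not retested; inactive means the rest.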 A selection follows. Potency and affinity values are given separately.

These molecules were tested against Leucine aminopeptidase (Plasmodium falciparum (isolate 3D7)) (UniProt Q8IL11) (assay: P. falciparum M17LAP inhibitors, primary screen, biochemical, fluorogenic H-Leu-NHMec substrate, 1536-well (AID 1619;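 further: plate controls were full reaction with DMSO carrier for no effect and no enzyme background for full effect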)). Settings: recombinant M17LAP, H-Leu-NHMec fluorogenic kinetic assay; at 30 µM; active compounds read high.
Sequence of Leucine aminopeptidase (Plasmodium falciparum (isolate 3D7)) (Q8IL11 whole entry, looked up): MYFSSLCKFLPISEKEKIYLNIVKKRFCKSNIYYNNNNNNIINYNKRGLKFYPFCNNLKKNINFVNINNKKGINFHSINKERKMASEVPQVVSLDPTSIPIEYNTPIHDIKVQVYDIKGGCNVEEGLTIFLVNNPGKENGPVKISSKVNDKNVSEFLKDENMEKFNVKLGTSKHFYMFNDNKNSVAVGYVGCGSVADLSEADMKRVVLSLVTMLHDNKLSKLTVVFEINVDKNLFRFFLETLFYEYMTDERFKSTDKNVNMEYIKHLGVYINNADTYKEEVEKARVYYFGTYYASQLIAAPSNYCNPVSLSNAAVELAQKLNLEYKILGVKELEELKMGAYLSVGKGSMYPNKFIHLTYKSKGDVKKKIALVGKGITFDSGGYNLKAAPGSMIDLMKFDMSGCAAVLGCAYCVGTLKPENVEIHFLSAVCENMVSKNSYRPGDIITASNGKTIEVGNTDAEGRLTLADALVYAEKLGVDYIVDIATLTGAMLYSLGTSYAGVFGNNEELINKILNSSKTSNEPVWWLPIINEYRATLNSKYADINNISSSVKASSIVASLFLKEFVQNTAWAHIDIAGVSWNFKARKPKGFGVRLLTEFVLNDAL

inhibition, inactive:
O=C(C[n+]1ccc(/C=N/O)cc1)N(Cc1ccccc1)Cc1ccccc1 4.35%
COCCNC(=O)C(C)OC(=O)c1cc2sccc2n1C (centres undefined) 3.75%
CC(=O)Nc1ccc(S(=O)(=O)Nc2nc3ccccc3nc2Sc2nncn2C)cc1 -11.7%
Cn1cnnc1Sc1nc2ccccc2nc1NS(=O)(=O)c1ccccc1 53.8%
Cc1[nH]n(-c2cccc3ccccc23)c(=O)c1/C=N/NC(=O)c1cccc([N+](=O)[O-])c1 11.1%
CCSc1nnc(NC(=O)C2CCCCC2)s1 1.5%
CCSc1nnc(NC(=O)NC2CCCCC2)s1 -14.6%
CCSc1nnc(NC(=O)C2CC2c2ccccc2)s1 (centres undefined) 15%
CCSc1nnc(NC(=O)C2CCCCC2C(=O)O)s1 (centres undefined) 48.8%
CCOC(=O)c1cc(NC(=O)N(CC)C2CCCCC2)c(C)nc1C 1.12%
Cc1cc(C)cc(NC(=O)CSc2nc3c(c(=O)[nH]2)CN(Cc2ccc(F)cc2)CC3)c1 13.5%
Cc1ccc(NC(=O)CSc2nc3c(c(=O)[nH]2)CN(Cc2ccc(F)cc2)CC3)cc1C -0.17%
CSc1nc(=O)n(-c2ccccc2)c(C)c1C(C)=O 2.84%
COc1cccc(NC(=S)N(CCCN2CCCC(C)C2)Cc2cccs2)c1 (centres undefined) -0.27%
CCOC(=O)c1c(-c2ccccc2)oc2ccc(O)c(CN(C)C)c12 -6.67%
CCOC(=O)Nc1c2ccccc2nc2ccccc12 -87.5%
COc1ccc(CCNC(=O)C2CC(=O)N(CCc3ccc(C)cc3)C2)cc1OC (centres undefined) 5.63%
CCCn1c(SCC(=O)NC2CCCc3ccccc32)n[nH]c1=O (centres undefined) -0.96%
C=CCn1c(N)c(C(=O)N2CCN(C)CC2)sc1=S 14%
O=C(O)c1ccc(S(=O)(=O)Nc2ccc(O)c(Sc3nc4ccccc4s3)c2)cc1 40.7%
O=C(O)c1cccc(S(=O)(=O)Nc2ccc(O)c(Sc3nc4ccccc4s3)c2)c1 42.9%
COc1cccc(Nc2ccc(Nc3cccc(OC)c3)nn2)c1 -1.13%
CCOc1ccc(Nc2nc3ccccc3c(=O)s2)cc1 4.25%
CCOc1ccc(NC(=O)Nc2nnc(CC)s2)cc1 9.94%
COc1cccc(Nc2nc3ccc(OC)cc3s2)c1 14.2%
O=C(CSc1ccc(Cl)cc1)N1CCC(c2nc3ccccc3s2)CC1 1%
CCn1c(SCC(=O)N(C)c2c(N)n(Cc3ccccc3)c(=O)[nH]c2=O)nc2ccccc21 -11.8%
Cc1c(C(=O)NCc2ccccc2)c(-c2ccccc2)nn1-c1ccccc1 6.71%
O=C(COc1ccccc1Cl)N1CCN(c2ncccn2)CC1 5.76%
O=C(O)CSc1nc(C(F)(F)F)cc(=O)n1-c1ccccc1 -6.87%
COCCCNC(=O)c1ccc(Cn2c(=O)c3ccccc3n(CC(=O)NCc3ccco3)c2=O)cc1 -3.96%
CCN(CC)c1ccc(NC(=O)CSc2nc3ccccc3c(=O)n2-c2cc(S(=O)(=O)N(C)C)ccc2C)cc1 -13%
Clc1ccccc1Nc1ncnc2c1nnn2Cc1ccccc1 5.79%
CC(=O)Oc1ccc(C(=O)[C@H]2[C@H]3C(=O)N(c4ccc(C)cc4)C(=O)[C@H]3[C@@H]3C=CC=NN32)cc1 14.6%
c1ccc(CNc2ncnc3nc[nH]c23)cc1 45.1%
COc1ccccc1CNc1ncnc2nc[nH]c12 6.16%
COc1cc2c(cc1OC)CN(C(=S)Nc1ccc(Cl)cc1)CC2 1.81%
CC1CN(C(=O)N2CCOCC2)CCN1C(=O)N1CCOCC1 (centres undefined) -0.08%
CCOC(=O)c1cc(-c2csc(-c3ccc(C(F)(F)F)cc3)n2)on1 -0.99%
C=CCNC(=O)/C(=C\C=C\c1ccccc1)NC(=O)c1ccccc1Cl -0.22%
O=C(NCCCO)/C(=C\C=C\c1ccccc1)NC(=O)c1ccccc1Cl 18.5%
CCc1ccc(C(=O)CSc2nc3cc(S(=O)(=O)N4CCOCC4)ccc3n2CC)cc1 16.6%
O=C(CCSc1ccccc1)NCCSCc1ccco1 22.2%
Cc1oc2c(C)c(O)ccc2c(=O)c1-c1nncn1-c1ccccc1 5.69%
CCOC(=O)c1oc2c(C)c(O)ccc2c(=O)c1-c1nncn1-c1ccccc1 17.4%
CSc1cccc(NC(=O)C2CCN(S(=O)(=O)c3ccc(F)cc3)CC2)c1 -0.52%
COc1cccc(C(=O)NCC2CCN(c3ccc(S(=O)(=O)N4CCOCC4)cc3)CC2)c1 4%
CN(C)S(=O)(=O)c1ccc(C(=O)NC(=O)CSc2ccccc2)cc1 6.97%
CC1=NNC(=O)C1CC(=O)N/N=C/c1ccncc1 (centres undefined) -2.88%
CC1=NNC(=O)C1CC(=O)N/N=C/c1cccs1 (centres undefined) 5.62%
C/C(=N\NC(=O)C1=NNC(=O)C1C)c1cccs1 (centres undefined) 24.2%
CC1=NNC(=O)C1CC(=O)N/N=C/c1ccc(C)o1 (centres undefined) 5.16%
Cc1ccc(/C=C/C(=O)NCCCc2ccccc2)cc1 -0.31%
CCc1ccccc1NC(=O)CC1S/C(=N\c2nccs2)N(CC)C1=O (centres undefined) 0.04%
COc1ccc2cc(C)c(SCC(=O)Nc3cc(C)on3)nc2c1 -7.8%
CCc1cc2ccc(C)cc2nc1SCC(=O)Nc1c[nH]c(=O)[nH]c1=O 21.2%
COc1cc(NC(=O)CSc2nnc3c(C)cc4c(C)ccc(C)c4n23)c(C(=O)O)cc1OC 3.38%
Cc1ccc2cc(C)c(SCC(=O)Nc3ccc(S(=O)(=O)N4CCCC4)cc3)nc2c1 -14.9%
CCc1cc2ccc(C)cc2nc1SCC(=O)Nc1cc(C)on1 -2.5%
CCc1cc2cc3c(cc2nc1SCC(=O)Nc1cc(C)on1)OCO3 7.57%
CCc1cc2cc3c(cc2nc1SCC(=O)Nc1nccs1)OCO3 -1.06%
CCc1ccc2c(c1)cc(C)c1nnc(SCC(=O)Nc3cc(OC)c(OC)cc3C(=O)O)n12 7.71%
Cc1ccccc1OCCCCn1c(CO)nc2ccccc21 5.4%
CN(Cc1ccccc1)C(=O)Cn1c(=O)oc2cc(S(=O)(=O)NCc3ccccc3)ccc21 -8.79%
Nc1cc(=O)[nH]c(SCC(=O)Nc2ccc(S(=O)(=O)N3CCCCC3)cc2)n1 10.7%
CCOc1ccc(N2C(=O)CC(NCCc3ccncc3)C2=O)cc1 (centres undefined) 3.75%
CN1CC(=O)N(CCOc2ccccc2)C1=O 5.27%
CN1CCN(c2ccccc2NC(=O)c2cccc([N+](=O)[O-])c2)CC1 -3.18%
C/C(=N/NC(=O)Cn1nc2ccccc2n1)c1ccc(F)cc1 13.8%
CC(C)c1nc(SCC(=O)N2CCCc3ccccc32)c2c(=O)n(C)c(=O)n(C)c2n1 -8.79%
Cc1c(CN2CCC(CO)(CC3CCCCO3)CC2)cnn1C (centres undefined) -3.19%
Cc1ccc(OCC(=O)N2N=C(C(F)(F)F)CC2(O)C(C)(C)C)cc1C (centres undefined) -0.9%
CCCCSc1nc(O)cc(=O)n1CC 16%
CCOC(=O)c1sc(NS(=O)(=O)c2ccccc2)nc1C 23.4%
Cc1ccc(S(=O)(=O)Nc2nc(C)c(C(=O)NN)s2)cc1 18.9%
Cc1ccc(C(=O)Nc2ccc(F)cc2)o1 7.81%
O=C(Nc1ccc2c(c1)OCCO2)C1CCC1 -5.9%
O=C(Nc1ccc2c(c1)OCCO2)NC1CCCCC1 53.6%
O=C(O)CCNc1ccc2c(c1)OCCO2 13.7%
CC1=C(C)CC(C(=O)Nc2ccc3c(c2)OCO3)C(C(=O)O)C1 (centres undefined) 8.14%
O=C(O)CCCCCNS(=O)(=O)c1ccc2c(c1)OCCO2 -3.71%
O=C(Nc1ccc2c(c1)OCCO2)C1CC1c1ccccc1 (centres undefined) -1.74%
O=C(c1cc(-c2ccc(F)cc2)on1)N1CCCc2ccccc21 1.4%
CCCCOCCCNC(=O)C1CCCCC1 -2.13%
C=CCn1cnc2c(nnn2-c2ccc(Cl)cc2)c1=O 1.25%
CCCCc1ccc(NC(=O)CC(C)=O)cc1 7.92%
Cc1c(Cl)cccc1NC(=O)CSC(N)=O 3.23%
O=C(CSCc1cc(=O)[nH][nH]1)Nc1ccc(F)cc1 5.96%
Cc1c(Cl)cccc1NC(=O)CSCC(N)=O -1.74%
O=C(Nc1ccc(F)cc1F)N1CCC(c2nc3ccccc3o2)CC1 2.14%
CCOCCCn1c(=S)[nH]c2cc(C(=O)NCC(OC)OC)ccc2c1=O 1.45%
Cc1cc(OCC(=O)N2CCOCC2)ccc1NC(=O)C1CCCCC1 5.24%
O=C(OCC(=O)N1CCN(C(=O)c2ccco2)CC1)c1ccccc1OCc1ccccc1 7.24%
NC(=O)COC(=O)c1ccccc1OCc1ccccc1 13.1%
CC(c1ccccc1)n1c(-c2cccs2)nc2c(c(=O)c3ccccc3n2C)c1=O (centres undefined) 7.83%
CCOc1ccc(C(C(=O)Nc2ccc(F)cc2)N(C(=O)Cn2nnc3ccccc32)C2CC2)cc1 (centres undefined) 6.8%
CC1CCCCC12NC(=O)N(CC(=O)Nc1ccc(N3CCOCC3)cc1)C2=O (centres undefined) 22%
CC1CCC2(CC1)NC(=O)N(CC(=O)NC(=O)Nc1ccc3c(c1)OCCO3)C2=O (centres undefined) 2.34%
CC1CCC2(CC1)NC(=O)N(CC(=O)Nc1ccc3c(c1)CCC3)C2=O (centres undefined) -3.16%
O=C(CN1CCCCC1)Nc1ccc(N2CCCCCC2)cc1 43.3%
CC1CCCCN1CC(=O)Nc1ccc(N2CCCCCC2)cc1 (centres undefined) 37.6%
O=C(CN1C(=O)C2C3C=CC(C3)C2C1=O)Nc1ccc(F)cc1 (centres undefined) -2.69%
O=C(CN1C(=O)NC2(CCCCC2)C1=O)Nc1ccc(N2CCOCC2)cc1 29.2%
O=C(CCN1C(=O)C2C3C=CC(C3)C2C1=O)Nc1ccc2c(c1)OCO2 (centres undefined) -8.11%
